Measurements reported in PubChem BioAssay (EPA / NIEHS).
Where “and” joins values, the source holds several entries; their conditions need not be identical. Identical values can stand only once. A structure can be active in one record and inactive in another. Calls of active or inactive are those of the source. The calls were made as follows: active = hit-call score of the fitted dose curve at least 0.9, where 1 is the maximum; inactive = score below 0.9.

Read-out: Interleukin-8 (IL8), CXCL8 (gene 3576)
Experiment: BSK_LPS_IL8: BioMAP Diversity Plus: LPS Assay for Interleukin-8 (IL8) Biomarker Activity (AID 2283078)
Details: primary human HUVEC with PBMC; actives raise or lower the signal
Procedure: BSK_LPS is a cell-based, multiplexed-readout assay that uses umbilical vein endothelium and peripheral blood mononuclear cells, a human vascular primary cell co-culture, with measurements taken at 24 hours after chemical dosing in a 96-well plate.BSK_LPS_IL8 is an assay component measured in the BSK_LPS assay. It measures IL-8 antibody related to regulation of gene expression using ELISA technology.Data from the assay component BSK_LPS_IL8 was analyzed into 1 assay endpoint. This assay endpoint, BSK_LPS_IL8, was analyzed with bidirectional fitting relative to DMSO as the negative control and baseline of activity. Using a type of binding reporter, gain or loss-of-signal activity can be used to understand changes in the signaling as they relate to the gene CXCL8. Furthermore, this assay endpoint can be referred to as a primary readout, because this assay has produced multiple assay endpoints where this one serves a signaling function. To generalize the intended target to other relatable targets, this assay endpoint is annotated to the cytokine intended target family, where the subfamily is interleukins.
The levels of cell surface (or secreted, indicated by the prefix "s") biomarker endpoints were measured by ELISA. Overt cytotoxicity to cells in confluent adherent cultures (all systems other than the BT system) was assessed by measuring total protein levels using sulforhodamine B (SRB) staining in parallel cultures at the time of biomarker measurements, indicated as SRB endpoints. For proliferation assays for adherent cell types, individual cell types are cultured at sub-confluence and relative cell numbers quantified by SRB staining at time points optimized for each system (48 h: 3C and CASM3C systems; 72 h: BT and HDF3CGF systems; 96 h: SAg system). SRB was performed by staining cells with 0.1% SRB after fixation with 10% TCA and reading wells at 560 nm.Viability and proliferation of PBMC (T cells) was quantified by Alamar Blue reduction for the SAg and BT systems. For PBMC viability (referred to as PBMC Cytotoxicity within the assay endpoint names), cells were plated (75,000/well in a 96-well plate) and then chemical samples added for 1 h before addition of activators, SEB and TSST-1 (20 ng/mL final concentration each). Cells were incubated for 90 h. Then, Alamar Blue (20 uL/well) (Invitrogen, Cat DAL1100) was added for 6 h, and the plates were read with a fluorescence microplate reader at 546/580 nm (excitation/emission). For PBMC proliferation, cells were plated and activated as above but incubated for only 16 h prior to addition of Alamar Blue. Plates were read after 6 h.

SMILES | outcome | AC50
O=S(=O)(O)CCC(F)(F)C(F)(F)C(F)(F)C(F)(F)F | inactive | –
C[Si](Cl)(Cl)CCC(F)(F)C(F)(F)C(F)(F)C(F)(F)C(F)(F)C(F)(F)F | inactive | –
O=S(=O)(OCC(F)(F)F)C(F)(F)C(F)(F)C(F)(F)C(F)(F)F | inactive | –
CC(C)(C)c1cc(CCC(=O)NCCCCCCNC(=O)CCc2cc(C(C)(C)C)c(O)c(C(C)(C)C)c2)cc(C(C)(C)C)c1O | inactive | –
FC(F)(F)C(F)(F)C(F)(F)C(F)(F)C(F)(F)C(F)(F)CC[Si](Cl)(Cl)Cl | inactive | –
CNS(=O)(=O)C(F)(F)C(F)(F)C(F)(F)C(F)(F)C(F)(F)C(F)(F)C(F)(F)C(F)(F)F | inactive | –
CCN(CC)c1ccc2c(c1)Oc1cc(N(CC)CC)ccc1C21OC(=O)c2ccccc21 | – | 6.55 µM (active)
NC(O)(C(F)(F)F)C(F)(F)F | inactive | 5.33 µM (active)
O=C(Cl)C(F)(F)C(F)(F)C(F)(F)C(F)(F)C(F)(F)C(F)(F)F | inactive | 50.3 µM (active)
O=C(Cl)C(F)(F)C(F)(F)C(F)(F)C(F)(F)C(F)(F)C(F)(F)C(F)(F)F | inactive | 20.2 µM (active) and 16.6 µM (active)
OCC(O)CC(F)(F)C(F)(F)C(F)(F)C(F)(F)C(F)(F)C(F)(F)C(F)(F)C(F)(F)F (stereo not given) | inactive | –
NCC(F)(F)C(F)(F)C(F)(F)C(F)(F)C(F)(F)C(F)(F)C(F)(F)C(F)(F)F | inactive | –
CCN(CCO)S(=O)(=O)C(F)(F)C(F)(F)C(F)(F)C(F)(F)C(F)(F)C(F)(F)C(F)(F)C(F)(F)F | inactive | –
CCN(CC)c1ccc(C=O)c(O)c1 | inactive | –
COC(F)(C(F)F)C(F)(F)F (stereo not given) | inactive | –
NCC(F)(F)C(F)(F)C(F)(F)C(F)(F)C(F)(F)C(F)(F)F | inactive | –
O=S(=O)(Cl)C(F)(F)C(F)(F)C(F)(F)C(F)(F)C(F)(F)C(F)(F)C(F)(F)C(F)(F)F | – | 30 µM (active)
Brc1nc2ccccc2s1 | inactive | –

SMILES | outcome | AC50
CCOC(=O)CC(=O)C(F)(F)C(F)(F)F | inactive | –
O=S(=O)(O)CCC(F)(F)C(F)(F)C(F)(F)C(F)(F)C(F)(F)C(F)(F)C(F)(F)C(F)(F)F | inactive | –
Cc1cnccn1 | inactive | –
O=C1c2c(O)ccc(Nc3ccc(CCO)cc3)c2C(=O)c2c([N+](=O)[O-])ccc(O)c21 | inactive | –
CN(C(=O)C(F)(F)C(F)(F)C(F)(F)F)[Si](C)(C)C | inactive | –
C=CC(=O)OCC(F)(F)C(F)(F)C(F)(F)C(F)(F)C(F)(F)C(F)(F)C(F)(F)C(F)F | inactive | –
NC(=O)C(F)(F)C(F)(F)C(F)(F)C(F)(F)C(F)(F)C(F)(F)C(F)(F)F | inactive | –
OCCCCC(F)(F)C(F)(F)C(F)(F)C(F)(F)F | inactive | –
NS(=O)(=O)C(F)(F)C(F)(F)C(F)(F)C(F)(F)C(F)(F)C(F)(F)F | inactive | –
C=C(C)C(=O)OCC(F)(F)C(F)(F)C(F)(F)C(F)F | inactive | –
CCN=C1C=CC(=C(c2ccc(N(CC)CC)cc2)c2ccc(N(CC)CC)cc2)c2ccccc21 | – | 782 nM (active) and 483 nM (active)
C[C@]12CC[C@H]3C(=CCc4cc(O)ccc43)[C@@H]1CCC2=O | inactive | –
Cc1cc(O)c(C(C)(C)C)cc1C(C)(C)C | – | 9.26 µM (active)
Nc1cc([N+](=O)[O-])cc(Cl)c1O | inactive | –
O=C(O)C(F)(F)C(F)(F)C(F)(F)C(F)(F)C(F)(F)C(F)(F)C(F)F | inactive | 30 µM (active)
Cc1cc(C)c(O)c(C(C)(C)C)c1 | inactive | –
NC(=O)C(F)(F)C(F)(F)C(F)(F)C(F)F | inactive | 22.7 µM (active)
